Drawing on PubChem BioAssay, this text covers composite z-score and z-score for 6 compounds.

Active and inactive are the calls of the source.

The subject of assay [1] is Plasmodium falciparum Sir2 (PF13_0152, Sir2A). The assay can be described thus: Plasmodium falciparum Sir2A binding compounds – biochemical, small-molecule microarray, 635 nm fluorescence, primary screen (AID 1098).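 Also: score merges spot fluorescence intensity with its signal-to-noise ratio.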 As to conditions: fluorescence 635 nm, higher = more signal.
Assay [2] in a line: probe aDKK1 binding to arrayed compounds – biochemical, biotinylated probe, 635/667 nm fluorescence, primary screen (AID 1099).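 Also: score merges 667nm spot fluorescence with signal to noise across triplicate slides.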 The note with it: small-molecule microarray, higher = more signal.
The nature of assay [3]: probe aCHRDL2 binding to arrayed compounds – biochemical, biotinylated probe, 635/667 nm fluorescence, primary screen (AID 1100). As to conditions: small-molecule microarray, higher = more signal.
Assay [4] can be described thus: change in splice reporter luminescence, either direction, cell-based, HEK293, spliceosome inhibition project, primary screen (AID 1101).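 Also: HEK293 cells carrying a splicing-competent luciferase reporter gene; test concentration not given here.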 The note with it: HEK293 splicing luciferase reporter, 24 h, higher = more signal, called active from +8 up or from −8 down. (In general: Reporter assays use an easily measured gene product as a stand-in for the process of interest.)

Assay [5] has as its target Fibroblast growth factor 10 (Homo sapiens) (UniProt O15520). The assay can be described thus: compounds binding fibroblast growth factor 10 – biochemical, small-molecule microarray, 635 nm fluorescence, primary screen (AID 1102). As to conditions: FGF10 binding, fluorescence 635 nm, higher = more signal.
Assay [6] deals with glycogen synthase kinase-3 (GSK3A per assay name; protocol says GSK3B). The assay can be described thus: compounds binding glycogen synthase kinase-3 – biochemical, small-molecule microarray, 635 nm fluorescence, GSK3A, primary screen (AID 1103). Also: the record names both GSK3A and GSK3B. As to conditions: fluorescence 635 nm, higher = more signal.
Assay [7] concerns the target Epidermal growth factor receptor (Homo sapiens) (UniProt P00533). The assay can be described thus: compounds binding epidermal growth factor receptor – biochemical, small-molecule microarray, 635 nm fluorescence, primary screen (AID 1104).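 Also: score merges 667 nm emission intensity with spot signal to noise over triplicate slides.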 The note with it: EGFR binding, higher = more signal.
Assay [8] has as its target Follistatin-related protein 3 (Homo sapiens) (UniProt O95633). Nature of the assay: compounds binding follistatin-related protein 3 – biochemical, small-molecule microarray, 635 nm fluorescence, primary screen (AID 1105).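 Also: score merges emission near 667 nm and signal to noise per printed spot across three slides.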 The note with it: FSTL3 binding, higher = more signal.
In assay [9] the target is Dickkopf-related protein 1 (Homo sapiens) (UniProt O94907). Nature of the assay: small molecules binding DKK1 protein – biochemical, small-molecule microarray, 635 nm fluorescence scan, primary screen (AID 1106).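 Also: score merges emission near 667 nm with signal to noise over three replicate slides.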 As to conditions: higher = more signal.
Assay [10] deals with Inhibin beta A chain (activin A). The assay can be described thus: small molecules binding activin A – biochemical, small-molecule microarray, 635 nm fluorescence scan, primary screen (AID 1107).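 Also: mouse activin A protein probed at 4.33 µg/mL on printed slides; score merges bound-protein fluorescence near 667 nm with spot signal-to-noise.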 As to conditions: INHBA, higher = more signal.
In assay [11] the test system is Human papillomavirus type 1a protein E7 (residues 44-93). Nature of the assay: small molecules binding HPV E7 44-93 – biochemical, small-molecule microarray, residues 44-93, 635 nm fluorescence, primary screen (AID 1108).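 Also: E7 fragment applied at 1 µg/mL in TBST for 1 h at 4 C; score combines spot fluorescence with its signal to noise ratio.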 The note with it: fluorescence 635 nm, higher = more signal.
The nature of assay [12]: hepatitis C replication reporter changes, two-sided – Huh7 cells, luciferase reporter, HCV replication inhibitor project, primary screen (AID 1109).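 Also: huh7 hepatoma cells harbouring a luciferase neomycin HCV replicon reporter; luciferase luminescence as measure of HCV replicon replication; test concentration not given here.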 The note with it: Huh7 HCV replicon luciferase reporter, 48 h; higher = more signal.
Assay [13] has as its target Left-right determination factor 2 (Homo sapiens) (UniProt O00292). The assay can be described thus: small molecules binding LEFTY2 protein – biochemical, small-molecule microarray, 635 nm fluorescence scan, primary screen (AID 1110). As to conditions: higher = more signal.
In assay [14] the target is Calmodulin-1 (Homo sapiens) (UniProt P0DP23). The assay can be described thus: small molecules binding calmodulin-1 with EGTA – biochemical, small-molecule microarray, Cy5-labelled CALM1, profiling panel (AID 1111).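 Also: labelled calmodulin applied in Tris saline Tween buffer holding calcium plus EGTA and DTT.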 As to conditions: Cy5-CALM1 binding fluorescence, higher = more signal.
Assay [15] shares this target. The assay can be described thus: small molecules binding Ca-loaded calmodulin-1 – biochemical, small-molecule microarray, Cy5-labelled CALM1, plus calcium, artefact control for SMM control-protein annotation, profiling panel (AID 1112).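 Also: score merges spot fluorescence with signal to noise from triplicate slides.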 As to conditions: Cy5-CALM1 binding fluorescence, higher = more signal.
A short description of assay [16]: probe aWnt5a binding to arrayed compounds – biochemical, biotinylated probe, 635/667 nm fluorescence, primary screen (AID 1113).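 Also: score merges 667 nm fluorescence intensity with signal-to-noise per printed feature.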 The note with it: small-molecule microarray, higher = more signal.
A short description of assay [17]: probe aShh binding to arrayed compounds – biochemical, biotinylated probe, 635/667 nm fluorescence, primary screen (AID 1114).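 Also: probe is biotin-labelled aShh protein from a stem cell growth factor screen; measures binding of labelled protein to compounds printed on the slide; score merges feature fluorescence at 667 nm with signal-to-noise.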 The note with it: small-molecule microarray, higher = more signal.
Assay [18] is described as follows: probe aNog binding to arrayed compounds – biochemical, biotinylated probe, 635/667 nm fluorescence, primary screen (AID 1115).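 Also: probe is biotinylated aNog protein used at 0.15 µg/mL for 1 h at 4 C; z-score combines 667 nm fluorescence of each spot with its signal to noise.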 As to conditions: small-molecule microarray, higher = more signal.
Assay [19] deals with Torsin-1A-interacting protein 1 (Homo sapiens) (UniProt Q5JTV8). Nature of the assay: compound microarray binding of lysate hLAP1 – cell lysate, small-molecule microarray, COS7 lysate, 635/667 nm fluorescence, primary screen (AID 1116). The note with it: 635 nm fluorescence, higher = more signal.
Assay [20] addresses Alpha-bungarotoxin (Bungarus multicinctus) (UniProt P60615). Nature of the assay: compounds binding labelled alpha-BTX control protein – biochemical, small-molecule microarray, Alexa647 label, 635/667 nm fluorescence, artefact control for SMM control protein annotation, profiling panel (AID 1117). As to conditions: alpha-BTX-A647 binding fluorescence, higher = more signal.

Fibroblast growth factor 10 (Homo sapiens), sequence (O15520 whole entry, looked up): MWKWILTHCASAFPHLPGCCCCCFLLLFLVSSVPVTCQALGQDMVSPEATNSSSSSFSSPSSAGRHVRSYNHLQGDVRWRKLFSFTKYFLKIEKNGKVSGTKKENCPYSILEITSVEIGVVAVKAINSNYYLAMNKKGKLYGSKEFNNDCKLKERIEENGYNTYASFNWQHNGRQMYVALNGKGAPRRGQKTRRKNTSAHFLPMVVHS
Epidermal growth factor receptor (Homo sapiens), sequence (P00533 whole entry, looked up): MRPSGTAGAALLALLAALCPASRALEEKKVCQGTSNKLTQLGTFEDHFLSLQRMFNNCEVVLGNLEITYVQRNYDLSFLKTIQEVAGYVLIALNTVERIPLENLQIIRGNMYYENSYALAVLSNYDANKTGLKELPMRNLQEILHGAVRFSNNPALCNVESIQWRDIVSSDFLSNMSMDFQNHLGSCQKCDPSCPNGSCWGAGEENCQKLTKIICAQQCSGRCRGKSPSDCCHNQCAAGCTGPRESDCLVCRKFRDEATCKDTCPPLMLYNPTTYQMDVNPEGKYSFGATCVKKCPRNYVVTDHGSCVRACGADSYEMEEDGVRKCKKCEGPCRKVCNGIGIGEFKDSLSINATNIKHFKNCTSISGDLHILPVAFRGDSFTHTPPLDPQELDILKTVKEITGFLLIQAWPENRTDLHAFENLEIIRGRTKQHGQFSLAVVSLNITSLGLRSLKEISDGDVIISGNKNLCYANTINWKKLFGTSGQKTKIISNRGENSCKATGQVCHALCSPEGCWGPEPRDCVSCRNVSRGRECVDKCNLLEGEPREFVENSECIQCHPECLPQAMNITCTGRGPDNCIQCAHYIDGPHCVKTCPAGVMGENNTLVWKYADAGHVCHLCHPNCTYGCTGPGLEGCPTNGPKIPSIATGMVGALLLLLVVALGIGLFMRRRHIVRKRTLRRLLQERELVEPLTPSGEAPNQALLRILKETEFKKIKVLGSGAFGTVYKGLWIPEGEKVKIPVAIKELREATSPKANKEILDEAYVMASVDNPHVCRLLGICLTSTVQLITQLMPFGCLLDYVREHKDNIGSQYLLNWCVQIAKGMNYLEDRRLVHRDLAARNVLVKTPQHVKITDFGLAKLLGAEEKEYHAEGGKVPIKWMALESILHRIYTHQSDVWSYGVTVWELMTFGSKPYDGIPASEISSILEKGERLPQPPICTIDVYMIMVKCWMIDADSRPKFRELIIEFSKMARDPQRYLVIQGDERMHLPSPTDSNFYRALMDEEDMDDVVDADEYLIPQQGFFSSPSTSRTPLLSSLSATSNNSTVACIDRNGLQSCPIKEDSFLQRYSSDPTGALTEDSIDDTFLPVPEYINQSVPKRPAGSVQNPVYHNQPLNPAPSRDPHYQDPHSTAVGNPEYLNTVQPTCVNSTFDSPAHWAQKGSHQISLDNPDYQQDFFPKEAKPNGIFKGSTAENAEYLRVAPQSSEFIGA
Dickkopf-related protein 1 (Homo sapiens), sequence (O94907 whole entry, looked up): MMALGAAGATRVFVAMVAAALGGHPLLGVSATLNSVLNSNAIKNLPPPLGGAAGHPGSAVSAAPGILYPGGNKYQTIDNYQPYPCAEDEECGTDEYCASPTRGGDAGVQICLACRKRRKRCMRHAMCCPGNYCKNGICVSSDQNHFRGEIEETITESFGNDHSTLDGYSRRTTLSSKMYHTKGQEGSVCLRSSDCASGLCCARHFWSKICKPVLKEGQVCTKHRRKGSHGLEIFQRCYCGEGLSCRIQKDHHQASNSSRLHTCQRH
Alpha-bungarotoxin (Bungarus multicinctus), sequence (P60615 whole entry, looked up): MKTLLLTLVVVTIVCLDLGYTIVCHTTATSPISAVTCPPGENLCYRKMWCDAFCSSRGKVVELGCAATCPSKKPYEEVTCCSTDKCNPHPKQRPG
Follistatin-related protein 3 (Homo sapiens), sequence (O95633 whole entry, looked up): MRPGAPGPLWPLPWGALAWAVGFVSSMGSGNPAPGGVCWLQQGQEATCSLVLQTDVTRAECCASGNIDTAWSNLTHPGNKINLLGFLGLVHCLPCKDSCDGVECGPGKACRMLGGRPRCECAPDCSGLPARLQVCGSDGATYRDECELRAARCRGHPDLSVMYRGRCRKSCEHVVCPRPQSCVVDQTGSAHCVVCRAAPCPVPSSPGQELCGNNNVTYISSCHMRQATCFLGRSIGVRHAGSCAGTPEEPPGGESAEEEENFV
Torsin-1A-interacting protein 1 (Homo sapiens), sequence (Q5JTV8 whole entry, looked up): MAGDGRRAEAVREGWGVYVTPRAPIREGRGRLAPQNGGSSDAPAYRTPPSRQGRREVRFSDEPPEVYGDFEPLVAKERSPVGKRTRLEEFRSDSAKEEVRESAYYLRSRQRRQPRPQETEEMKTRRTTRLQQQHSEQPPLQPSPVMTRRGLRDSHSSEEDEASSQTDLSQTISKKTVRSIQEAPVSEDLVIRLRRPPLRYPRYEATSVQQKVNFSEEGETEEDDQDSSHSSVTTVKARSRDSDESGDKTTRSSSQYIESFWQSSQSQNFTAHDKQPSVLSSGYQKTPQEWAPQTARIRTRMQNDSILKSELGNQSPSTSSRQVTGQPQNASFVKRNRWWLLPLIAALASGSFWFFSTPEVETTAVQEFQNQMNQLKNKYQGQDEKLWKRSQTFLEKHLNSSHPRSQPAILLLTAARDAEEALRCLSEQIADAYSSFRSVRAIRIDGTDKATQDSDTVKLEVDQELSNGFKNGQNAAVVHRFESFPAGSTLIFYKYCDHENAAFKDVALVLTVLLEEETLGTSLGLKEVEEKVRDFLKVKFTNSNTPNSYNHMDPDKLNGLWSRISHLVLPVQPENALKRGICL
Left-right determination factor 2 (Homo sapiens), sequence (O00292 whole entry, looked up): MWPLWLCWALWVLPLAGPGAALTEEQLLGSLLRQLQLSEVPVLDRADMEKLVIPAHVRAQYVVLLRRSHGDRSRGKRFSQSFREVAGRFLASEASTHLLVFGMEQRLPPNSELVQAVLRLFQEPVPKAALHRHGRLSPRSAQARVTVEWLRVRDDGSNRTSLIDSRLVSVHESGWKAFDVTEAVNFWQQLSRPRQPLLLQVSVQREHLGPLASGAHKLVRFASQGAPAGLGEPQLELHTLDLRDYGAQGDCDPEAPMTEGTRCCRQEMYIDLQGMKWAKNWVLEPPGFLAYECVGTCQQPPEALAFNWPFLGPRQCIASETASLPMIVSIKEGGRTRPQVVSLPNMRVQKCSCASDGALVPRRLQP

As to `O=C1C[C@@](C(=O)NCc2ccccc2)(c2ccc([N+](=O)[O-])cc2)[C@@H](c2ccc(CO)cc2I)N1CC12CC3CC(CC(C3)C1)C2`, the composite z-score is 1.05 in assay [1]; -0.0517 in assay [2]; 0.214 in [3]; 1.31 in assay [5]; 0.794 in assay [6]; 0.547 in assay [7]. For the same compound, the composite z-score in [8] is 1.44; in assay [9] it was 0.578; in assay [10], -0.0204; in assay [11], 1.39; in [13], 0.591; in assay [14], 0.387. In addition, the composite z-score is 0.0818 in assay [15]; -0.0529 in assay [16]; -0.152 in [17]; -0.131 in assay [18]; 0.903 in [19]; 1.02 in assay [20]. Also, the z-score in assay [4] is -0.218 (inactive); in [12], -3.32.

On to `CCOC(=O)C[C@H]1[C@H](OC(=O)c2ccc(-c3ccccc3)cc2)[C@@H](NC(=O)CC(C)C)c2cc(OCCCO)ccc2N1C(=O)c1ccccc1`, for which the composite z-score in assay [1] was 0.166; in assay [2], 0.148; in assay [3], -0.0525; in assay [5], 0.418; in assay [6] it was -0.106; in assay [7], -0.101. The composite z-score in [8] stood at 0.648; in [9], 0.455; in [10] it was 0.214; in assay [11], 1.07; in [13], 0.0613; in assay [14] it was 0.232. Also, the composite z-score in assay [15] is 0.462; in [16] it was -0.0718; in assay [17], -0.2; in assay [18], -0.1; in assay [19], 0.266; in assay [20], 0.198. Also, the z-score in assay [4] is -0.493 (inactive); in [12] it was -1.96.

As to `COCC(=C=CC[C@H](O)c1cccc(OCCO)c1)C[C@H](O)COCc1ccccc1`, the composite z-score is 1.66 in assay [1]; 0.39 in assay [2]; -0.121 in assay [3]; 1.17 in assay [5]; 0.677 in assay [6]; -0.751 in assay [7]. Further, the composite z-score in assay [8] was 0.0438; in [9], -0.529; in assay [10], 1.03; in assay [11], 0.768; in assay [13], -0.35; in assay [14] it was -0.238. Moreover, the composite z-score is -0.135 in [15]; 0.0037 in assay [16]; 0.191 in assay [17]; -0.0863 in [18]; 1.58 in assay [19]; -0.363 in [20]. Moreover, the z-score was 0.13 (inactive) in [4] and -0.754 in assay [12].

With `COc1ccc(CCNC(=O)[C@@]2(Cc3ccccc3I)c3ccccc3C(=O)N(Cc3ccccc3Cl)[C@H]2c2ccc(CO)cc2)cc1`, the composite z-score in assay [1] is 1.79; in assay [2] it was 0.316; in assay [3], 0.646; in [5] it was 0.202; in assay [6] it was -0.181; in assay [7], -0.662. In addition, the composite z-score was -0.407 in [8]; -0.735 in [9]; 0.0137 in assay [10]; -0.542 in [11]; -0.818 in assay [13]; 0.331 in assay [14]. Moreover, the composite z-score was 0.354 in [15]; 0.0718 in assay [16]; 0.235 in assay [17]; 0.371 in assay [18]; 0.589 in assay [19]; -0.0759 in assay [20]. The z-score in assay [4] was -1.55 (inactive); in [12] it was -2.44.

On to `CCOC(=O)C[C@H]1[C@H](OC(=O)c2ccc(C(=O)c3ccccc3)cc2)[C@@H](NC(=O)CC(C)C)c2cc(OCCCO)ccc2N1C(=O)Cc1ccc(OC)cc1`, for which the composite z-score in [1] is 0.0092; in assay [2], 0.393; in [3] it was 0.671; in assay [5] it was 0.197; in assay [6], 0.231; in [7], -0.204. For the same compound, the composite z-score in assay [8] was determined as 0.261; in [9] it was 0.276; in assay [10], 0.829; in [11], 1.1; in [13] it was 0.142; in [14] it was 1.19. The composite z-score in [15] is 0.263; in [16], -0.0852; in assay [17], -0.238; in assay [18], 0.0437; in [19] it was 0.812; in [20] it was 0.118. The z-score is -0.441 (inactive) in assay [4] and -2.05 in [12].

On to `C[C@]1(C(=O)O)c2ccccc2C(=O)N(Cc2ccc(OC(F)(F)F)cc2)[C@H]1c1ccc(CO)cc1`, for which the composite z-score in [1] was 0.0634; in assay [2] it was 0.702; in [3], 1.01; in assay [5], 0.0104; in assay [6] it was -0.502; in assay [7], -0.409. Besides, the composite z-score was -0.0953 in [8]; -0.656 in assay [9]; 0.496 in assay [10]; -0.829 in assay [11]; -0.618 in [13]; 1.03 in assay [14]. Further, the composite z-score in assay [15] is 0.714; in [16] it was -0.129; in assay [17], 0.147; in assay [18], 0.265; in assay [19], 0.703; in [20], 1.56. For the same compound, the figures for the z-score in assay [4] and in assay [12] were 0.524 (inactive) and -0.102, respectively.
